Assay outcomes: PubChem, Buhrlage Lab, Dana-Farber Cancer Institute and Novartis Institutes for BioMedical Research (Cambridge, Mass)
USP8 inh: inhibitors of human USP8 deubiquitinase. Ubiquitin carboxyl-terminal hydrolase 8 (Homo sapiens), P40818. purified USP8, Ub-rhodamine cleavage fluorescence, 30 min. inhibition, % at 20 µM. 47,000 compounds, 4.2% hits
Target sequence (P40818 whole entry, looked up): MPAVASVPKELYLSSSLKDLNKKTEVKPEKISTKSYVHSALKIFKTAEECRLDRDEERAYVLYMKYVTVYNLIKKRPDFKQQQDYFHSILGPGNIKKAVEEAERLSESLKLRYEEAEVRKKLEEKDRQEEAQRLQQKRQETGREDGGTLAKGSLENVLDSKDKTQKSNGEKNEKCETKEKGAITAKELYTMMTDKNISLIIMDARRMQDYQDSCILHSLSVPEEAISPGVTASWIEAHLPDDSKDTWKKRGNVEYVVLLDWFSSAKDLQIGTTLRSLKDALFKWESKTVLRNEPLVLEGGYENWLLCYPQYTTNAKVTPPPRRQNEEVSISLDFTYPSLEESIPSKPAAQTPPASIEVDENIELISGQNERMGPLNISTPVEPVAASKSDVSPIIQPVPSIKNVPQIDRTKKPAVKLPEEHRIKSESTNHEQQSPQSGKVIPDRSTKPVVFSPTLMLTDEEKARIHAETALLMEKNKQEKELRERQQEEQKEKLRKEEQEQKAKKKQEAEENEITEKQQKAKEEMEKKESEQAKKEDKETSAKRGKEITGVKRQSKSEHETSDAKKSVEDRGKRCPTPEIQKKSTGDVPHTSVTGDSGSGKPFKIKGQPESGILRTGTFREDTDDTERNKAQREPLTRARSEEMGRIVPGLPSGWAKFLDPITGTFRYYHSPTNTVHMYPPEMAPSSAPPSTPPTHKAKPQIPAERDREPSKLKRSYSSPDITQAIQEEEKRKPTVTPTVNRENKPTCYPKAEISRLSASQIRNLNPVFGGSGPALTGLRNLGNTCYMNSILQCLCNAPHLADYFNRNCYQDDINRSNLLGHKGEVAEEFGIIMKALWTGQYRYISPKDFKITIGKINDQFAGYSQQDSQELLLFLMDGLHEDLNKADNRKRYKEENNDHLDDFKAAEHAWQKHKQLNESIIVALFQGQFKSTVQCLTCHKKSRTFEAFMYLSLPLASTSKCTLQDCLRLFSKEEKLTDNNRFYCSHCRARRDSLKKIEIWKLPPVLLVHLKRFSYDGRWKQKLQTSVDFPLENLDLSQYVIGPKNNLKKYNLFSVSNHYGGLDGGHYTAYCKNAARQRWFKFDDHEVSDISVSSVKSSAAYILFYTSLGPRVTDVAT
USP30 inh: inhibitors of human USP30 deubiquitinase | purified USP30, Ub-rhodamine cleavage fluorescence | inhibition, % at 25 µM | 47,000 compounds, 5.3% hits | AID 1645860, 2021
USP28 block: inhibitors of human USP28 deubiquitinase | AID 1645857, 2021 | inhibition, % at 25 µM | Ubiquitin carboxyl-terminal hydrolase 28 (Homo sapiens), Q96RU2 | purified USP28, Ub-rhodamine cleavage fluorescence, 30 min | 47,000 compounds, 3% hits
USP10 inh: inhibitors of human USP10 deubiquitinase | inhibition, % at 20 µM | AID 1645856, 2021 | purified USP10, Ub-rhodamine fluorescence, 60 min | 47,000 compounds, 1.1% hits
USP17 inh: inhibitors of human USP17 deubiquitinase. Ubiquitin carboxyl-terminal hydrolase 17-like protein 5 (Homo sapiens), A8MUK1. purified USP17, Ub-rhodamine cleavage fluorescence, 3 h. inhibition, % at 50 µM. 47,000 compounds, 6.5% hits. AID 1645855, 2021
* = called active by the depositor; x = not tested or not shown. This is a sample that favours compounds with a hit; in the whole collection about 14% have one here. No stated cut-off is given here; in the data, active means inhibition above about 30%; inactive means the rest.

SMILES	USP8 inh	USP30 inh	USP28 block	USP10 inh	USP17 inh
Cc1cc(=O)oc2cc(NC(=O)NCc3noc4ccccc34)ccc12	18	14	0	13	-1
Cc1ccc(C(=O)NCCc2nc3cccnc3n2C)cc1F	-9	-29	-4	-8	-14
CCc1nc(SCC(=O)Nc2ccccc2Cl)c2oc3ccccc3c2n1	5	-2	-6	16	58*
O=C(CCC(=O)N(c1ccccc1)c1ccccc1)Nc1cccc(C(F)(F)F)c1	-32	34*	15	10	18
Cc1cc(NC(=O)Cn2c(=O)n(CCCCC(=O)NCc3ccco3)c(=O)c3ccccc32)ccc1Br	84*	5	0	60*	64*
COc1ccc(N(CC(=O)NCc2ccncc2)S(=O)(=O)c2ccccc2)c(OC)c1	-6	-2	-1	-1	0
CN1CCN(CCNC(=O)c2cc3cn(C4CCCC4)cc3s2)CC1	-9	-24	0	-4	3
COc1ccc(CCC(=O)N2CCc3cc(-c4noc(C)n4)ccc32)cc1	22	0	5	-2	18
CC1CC(=O)Nc2ccccc2N1C(=O)c1ccc(F)cc1F (centres undefined)	-45	-1	0	0	-5
CCOc1c(CC)cnc2c1c(=O)n(CC(=O)NCc1ccc(F)cc1)c(=O)n2C	7	17	12	1	5
O=C(Nc1ccc(F)cc1)c1cc2ccccc2[nH]c1=O	12	x	x	7	21
COC(=O)c1ccc(NC(=O)CCS(=O)(=O)c2ccc3c(c2)SC(C)C(=O)N3)cc1 (centres undefined)	-61	-161	-13	1	11
Cc1ccc(Cl)c(-n2nnc(C(=O)Nc3ccccc3C#N)c2C)c1	16	30*	6	11	56*
N#Cc1ccc(OCC(=O)Nc2ccccc2Oc2ccccc2)cc1	6	-10	0	6	11
CCCCNC(=O)c1cc(-c2ccc(C)cc2)n(C2CCS(=O)(=O)C2)n1 (centres undefined)	0	x	x	-2	-6
Cc1cc2nc(N3CCN(C(=O)c4ccccc4)CC3)c3ccccc3n2n1	1	34*	4	1	16
CCn1c(CCNC(=O)c2ccc(Cl)cc2)nc2cccnc21	-30	-392	-65	-7	-101
Cc1nc2ccccc2nc1SCC(=O)NCCc1ccccc1	-4	-5	-14	2	-7
O=C(c1ccco1)C(C(=O)C(F)(F)F)C12CC3CC(CC(C3)C1)C2 (centres undefined)	18	14	13	7	7
Cc1nc2c(c(=O)n1CC(=O)Nc1ccccc1F)CCN(Cc1ccccc1)C2	-11	-59	-14	-1	-17
Cc1ccccc1-c1noc(COc2ccc(C(N)=O)cc2)n1	-7	0	40*	-5	14
CC(=O)c1cccc(NC(=O)c2ccc3noc(-c4ccc(F)cc4)c3c2)c1	-42	41*	9	0	0
O=C(C1CCC1)N1C2CCC(O)(CC2)C1CN1CCOCC1 (centres undefined)	2	12	-7	2	1
O=C(CC(c1cccc(F)c1)n1cccc1)NCc1ccc(Cl)cc1 (centres undefined)	11	38*	14	10	5
Cc1ccc(NC(=O)c2ccc3c(=O)n4c(nc3c2)CCCCC4)cc1S(=O)(=O)N1CCOCC1	10	x	x	2	36*
SMILES	USP8 inh	USP30 inh	USP28 block	USP10 inh	USP17 inh
Cn1ncc2c(NCc3ccccc3)nc(N3CCCCC3)nc21	-11	-12	4	11	-6
Cc1ccc(-c2nc(NC(=O)COc3cc(C)cc(C)c3)no2)cc1	3	0	-9	11	1
CC(=O)c1ccccc1NC(=O)COc1ncnc2scc(-c3ccc(F)cc3)c12	-6	-17	-21	-8	-22
Cc1cc(C)c(C#N)c(SCC(=O)Nc2nsc(-c3ccc(C(C)(C)C)cc3)n2)n1	8	2	1	7	0
Cc1ccc(CN2C(=O)COc3ccccc3C2=O)cc1	8	27	39*	4	19
CCCOc1ccc(C2CN3C(=O)CN(C4CCCC4)C(=O)[C@]3(C)c3[nH]c4ccccc4c32)cc1OC (some centres undefined)	0	9	0	3	0
O=C(NCc1cccnc1)C1CCN(S(=O)(=O)c2ccc3c(c2)CCCC3)CC1	9	34*	11	7	7
CCN(CC(=O)Nc1cc(C)on1)c1cccc2ccccc12	90*	27	23	5	88*
O=C(Cc1ccccc1F)N1CCC2(CC1)CC1(CO2)Nc2ccccc2-n2cccc21 (centres undefined)	94*	-17	1	5	53*
COCCN1CC2(CCN(c3ncccn3)CC2)COc2ccccc2S1(=O)=O	-9	-18	-16	-1	-11
COc1ccc(S(=O)(=O)c2cnc3ccc(Cl)cc3c2NCc2ccccc2)cc1	5	30*	4	6	2
CCc1nccn1Cc1noc(-c2ccc3c(c2)OCO3)n1	18	25	48*	1	18
CC(Oc1ccc(F)cc1)C(=O)N1CCC(c2nc3ccccc3cc2C(N)=O)CC1 (centres undefined)	2	-5	-4	-1	-5
Cc1cn2c3c(=O)n(C/C=C/c4ccccc4)c(=O)n(C)c3nc2n1-c1ccccc1N	-72	-99	-38	0	-26
C[C@@H]1CO[C@@H]2C3=C(C(=O)C=CC3=O)[C@H]3OC(=O)[C@@H]4CCC5[C@@H]1CCC52C34 (some centres undefined)	34*	59*	62*	34*	80*
COc1ccc(/C=C/c2cc(OC)cc(=O)o2)cc1	5	32*	17	5	30*
CCC1CCCCN1Cc1nc2c(c(=O)n(C)c(=O)n2C)n1CC(=O)c1ccccc1 (centres undefined)	10	14	2	-1	7
Cc1c(C)n(-c2ccc(Br)cn2)c2ncnc(NCCCO)c12	-11	60*	4	-2	4
Cc1ccccc1NC(=O)C(C)C1CCN(C(=O)Nc2ccccc2)CC1 (centres undefined)	15	13	0	3	8
O=C(CN1CCOCC1)Nc1nc(-c2ccc3c(c2)CCN3C(=O)C2CC2)cs1	-11	-7	-7	0	0
Cc1nc2ccccn2c(=O)c1NC(=O)COc1ccc(Cl)cc1	-1	14	-8	-1	-4
Cc1ccc(C)c(Nc2cc(C)nc3nc(-c4ccco4)nn23)c1	22	-15	14	-4	58*
COc1ccc(NC(=O)C2=Cc3ccccc3OC2)cc1	14	34*	18	5	12
COc1ccccc1NC(=O)CCc1nc(CSc2nc3ccccc3o2)no1	-119	21	33*	0	-8
